Bioassay records as filed in PubChem BioAssay.
Shown is part of a subset that was picked to be rich in hits.
Methyltransferases = Primary Screen for Target Class Profiling of Small Molecule Inhibitors of Methyltransferases; purified enzyme, MTase-Glo SAH luminescence; stronger effect = lower value; calls only at 40 µM; actives 3.9% (n = 25,000); AID 1745853, 2022; call rule not given here
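Each enzyme was reacted with SAM and its substrate, with compounds tested once at 40 uM; SAH formed was read by MTase-Glo luminescence.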
Calls only; - = inactive; + = active, no number; ! = repeats disagree.

SMILES	Methyltransferases
CS(=O)(=O)Nc1ccc2oc3c(OC(F)F)ccc(C(=O)Nc4c(Cl)cncc4Cl)c3c2c1	+
CC1CCCCC1NC(=O)C1(C)Cn2c(nc3ccccc32)C(=O)N1Cc1ccc(F)cc1 (stereo unspecified)	-
Cc1ccc(NC(=O)CSc2nnc3n(CCC(C)C)c(=O)c4ccccc4n23)c(C)c1	-
COCCNC(=O)CCc1nnc2n(Cc3ccc(Cl)cc3)c(=O)c3ccccc3n12	-
COc1ccc2c(OC)c3ccoc3nc2c1OC	-
Cn1cc(-c2cc(=O)c3ccnc(NCc4ccc(F)cc4)c3o2)cn1	-
CC(C)c1nc2c(NC(=O)Nc3cccc(Cl)c3)cccn2n1	-
COc1ccc(-c2n[nH]n3c2nc(=O)c2ccc(C(=O)NC(C)c4ccccc4)cc23)cc1 (stereo unspecified)	-
CC1OC(OC2C(O)COC(O[C@@H]3[C@@H](O)[C@@H](O)[C@H](OC4C(OC(=O)[C@]56CCC(C)(C)CC5C5=CCC7[C@@]8(C)C[C@H](O)[C@H](OC9OC(CO)C(O)C(O)C9O)[C@@](C)(CO)C8[C@H](O)C[C@@]7(C)[C@]5(C)CC6)OCC(O)C4O)O[C@H]3C)C2O)C(O)C(O)C1O (stereo partly specified)	-
CN(Cc1ccc(C(=O)O)cc1)c1ccc(OCc2c(-c3c(Cl)cccc3Cl)noc2C2CC2)nc1C(F)(F)F	+
CCNc1ncnc2sc3c(c12)CCN(Cc1ccncc1)C3	-
COc1ccc(OC)c(CNC(=O)c2cccc3c2CCN3C(=O)c2ccc(F)cc2)c1	-
CC(C)(C)c1onc(OCP(=O)(O)O)c1CC(N)C(=O)O (stereo unspecified)	-
COC(=O)C1Cc2c([nH]c3ccccc23)C(C)N1 (stereo unspecified)	-
CCn1c(=O)n(CC)c2cc(S(=O)(=O)Nc3cc(C)ccc3OC)c(Cl)cc21	-
CCOc1ccc(C(=O)Cn2nc3n(CC(C)C)c(=O)c4ccccc4n3c2=O)cc1	-
CCC(C)NC(=O)c1ccc2c(=O)n(C(C)C)c3nn(Cc4ccccc4)c(=O)n3c2c1 (stereo unspecified)	-
COc1c2c(c(C)c3c1C(=O)OC3)O[C@@]1(C)C[C@@H](OC(C)=O)[C@]34O[C@](OC)(CC[C@]3(C)[C@H]1C2)OC4(C)C	+
Cc1nc(Nc2n[nH]c3c2CN(C(=O)NC(CN(C)C)c2ccccc2)C3(C)C)c2sccc2n1 (stereo unspecified)	+
CC1CC(=O)C2=C(O1)OC1(C)CCC3C(C)(C)C=CC(=O)C3(C)C1C2 (stereo unspecified)	+
Clc1ccc(C2(c3ccc(-c4cn[nH]c4)cc3)CCNCC2)cc1	+
COC1CC(O[C@H]2CC[C@@]3(C)C(CCC4C3[C@H](OC(C)=O)[C@@H](OC(=O)/C=C/c3ccccc3)[C@]3(C)C(C(C)=O)CC[C@]43O)C2)OC(C)C1OC1CC(OC)C(OC2CC(OC)C(OC3OC(C)C(OC4OC(CO)C(O)C(O)C4O)C(OC)C3O)C(C)O2)C(C)O1 (stereo partly specified)	-
C=C1C(=O)O[C@@H]2/C=C(\C)CC/C=C(\C)CC[C@@H]12	-
O=C(CCc1nnc2n(Cc3ccc(F)cc3)c(=O)c3ccccc3n12)N1CCN(c2ccc(Cl)cc2)CC1	-
CC1(C(=O)NC2CCCC2)Cn2c(cc3ccccc32)C(=O)N1Cc1ccccn1 (stereo unspecified)	-
SMILES	Methyltransferases
COC(=O)c1ncn2c1C(=O)N(CCc1cccs1)C(C)(C(=O)NC1CCCCCC1)C2 (stereo unspecified)	-
CC(=O)c1ccc(O[C@@H]2O[C@H](CO[C@@H]3OC[C@@H](O)[C@H](O)[C@H]3O)[C@@H](O)[C@H](O)[C@H]2O)cc1	-
Cc1ccc(NS(=O)(=O)c2cc3c(cc2Cl)n(C)c(=O)n3C)cc1C	-
Cc1cc2[nH]c(=O)[nH]c2cc1S(=O)(=O)NCc1ccc2c(c1)OCO2	-
CN(C)c1ccc(NC(=O)NS(=O)(=O)c2ccc(Cl)cc2)cc1	+
CC(CNC(=O)c1cc2n(n1)CC(C)(C(=O)NC1CCCCC1)N(C)C2=O)c1ccccc1 (stereo unspecified)	-
COc1cccc(-c2cn(-c3ccc(CCN4CCC(O)CC4)cc3)c3ncnc(N)c23)c1	+
COc1ccc(C(=O)N2CC[C@H](c3nnc(-c4ccccc4)o3)C2)cc1	-
O=C1[C@H]2CN(Cc3cccc(Cl)c3F)C[C@H]2C(=O)N1Cc1ccc2c(c1)OCO2	-
COCc1ccc(C(=O)NCc2cc(C)cc3c(C)c(C)[nH]c23)o1	-
CCN(Cc1ccncc1)C(=O)C(CO)c1ccccc1 (stereo unspecified)	-
C=C(C)C1Cc2cc(C(=O)OC3OC(CO)C(O)C(O)C3O)ccc2O1 (stereo unspecified)	+
CC(=O)N1CCC([C@@H]2CN(Cc3ccc(C)s3)C[C@H]2CO)CC1	-
CC1=CC(=O)C2C(C)(C)CCC[C@]2(C)[C@H]1CO (stereo partly specified)	-
C/C(=N\N=C(N)N)c1cc(NC(=O)CCCCCCCCC(=O)Nc2cc(/C(C)=N/N=C(N)N)cc(/C(C)=N/N=C(N)N)c2)cc(/C(C)=N/N=C(N)N)c1	+
CC(NC(=O)c1ccco1)c1nc(-c2ccc(S(=O)(=O)N3CCCC3)cc2)no1 (stereo unspecified)	-
CCCOCCc1nc2c([nH]1)CC(C)(C)CNC2=O	-
COc1ccc(CN2CCOC[C@H]2c2ncc(-c3cccnc3)[nH]2)cc1	-
CCCn1c(=O)c2ccccc2n2c(SCc3ccccc3C)nnc12	-
O=C(N[C@@H]1CN(C(=O)Nc2ccc(F)cc2)CCC[C@H]1O)c1ccc(OCCN2CCCC2)cc1	-
